The results in this text go back to ChEMBL document CHEMBL4888484, “Replenishing the malaria drug discovery pipeline: Screening and hit evaluation of the MMV Hit Generation Library 1 (HGL1) against asexual blood stage Plasmodium falciparum ,using a nano luciferase reporter read-out” (2022).

SMILES strings stand for the structures. The campaign covered roughly 150,000 compounds. About 540 (0.36%) showed an effect of 50% or more. The list comes from a sample in which strong results are over-represented; it also holds similar structures and randomly drawn compounds.

This experiment deals with Plasmodium falciparum. Description: Primary screen in NF54 nanoGlo assay, in single point, at 2uM, 72h; a lower Z score goes with more inhibition. Conditions: timepoint 72 hour. The format is functional, Erythrocyte.
By % Inhibition is commonly meant the change of the read-out against control, counted positive when it falls. As for `Cc1sc2ncnc(Nc3ccc4c(c3)OCO4)c2c1C`, the “% Inhibition” value is recorded as -3% and the Z score turned out to be 0.37.

As for `O=C(c1ccc2c(c1)CCC2)N1CC(O)C1`, the “% Inhibition” value is listed as 0% and the Z score came out at 0.

For the molecule `CCN(C(=O)c1nn(C)c2ccc(C)cc12)[C@H]1COC[C@@H]1O`, the “% Inhibition” value is on record as 5% and the Z score was -1.

In the case of `CCNC(=O)N1CCN(c2ccc(-c3noc(C(F)(F)F)n3)cn2)CC1`, the “% Inhibition” value is recorded as 12% and the Z score is -1.6.

As to `O=C(N[C@@H]1CN(Cc2ccccn2)CCC[C@H]1O)c1ccc(OCc2ccccc2)cc1`, the “% Inhibition” value worked out at 59% and the Z score was determined as -6.9.

Take `CCn1c(=O)sc2cc(NC(=O)c3ccc(C)cc3)ccc21`: the “% Inhibition” value is recorded as 5% and the Z score is reported as -0.91.

As for `CCCCN1C(=O)c2ccccc2N2C(=O)CC[C@@]12C(=O)Nc1nccs1`, the “% Inhibition” value is on record as 25% and the Z score is recorded as -2.95.

Regarding `COc1ccc([C@@H]2C=C(c3ccc(Cl)cc3)N=C3NC(NC(=O)c4ccccc4OC)=NN32)cc1`, the “% Inhibition” value was found to be 96% and the Z score was -8.52.

In the case of `O=C(Nc1ccc2c(c1)OCCCO2)c1ccco1`, the “% Inhibition” value is given as 29% and the Z score was -3.9.

Take `CN1CCN(C2(CNc3ccnc4ccccc34)CCCC2)CC1`: the “% Inhibition” value is 99% and the Z score is reported as -9.07.

Turning to `N#C[C@@]1(c2ccccc2OCc2ccccc2)CCC(=O)N1Cc1ccccc1`, the “% Inhibition” value is reported as -10% and the Z score is given as 1.37.

Regarding `COCc1ncc(C)n1CC1CN(C(=O)CCc2ccccc2)C1`, the “% Inhibition” value is listed as -10% and the Z score was 1.37.

Turning to `CC(NCC1CS(=O)(=O)c2ccccc21)[C@@H]1C[C@H]1C1CC1` (stereo partly drawn), the “% Inhibition” value was -3% and the Z score was 0.41.

In the case of `CCCN(CCC)C[C@H](O)COc1c(Cl)cccc1Cl`, the “% Inhibition” value is listed as -6% and the Z score is reported as 0.67.

Turning to `Cc1nc(N(C)C)cc(N2CCN(C(=O)C3CCCC3)CC2)n1`, the “% Inhibition” value is -17% and the Z score was 1.88.

For `CCN1CCC(N(C)C(=O)Cc2csc(-c3cccnc3)n2)CC1`, the “% Inhibition” value was found to be 61% and the Z score is 0.93.

As for `Cc1ccsc1CN(Cc1ccccc1)C(=O)CN(C(=O)C1CCCC1)C1CCCCC1`, the “% Inhibition” value was -2% and the Z score is recorded as 0.35.

Take `CC(C)c1ocnc1C(=O)NC[C@H]1[C@H](c2ccccc2)C1(F)F`: the “% Inhibition” value stood at -3% and the Z score was 0.47.

For the molecule `O=C(Nc1cc(C(F)(F)F)ccc1N1CCOCC1)c1nn(-c2ccccc2)c(=O)c2ccccc12`, the “% Inhibition” value is listed as -15% and the Z score is given as 2.63.

In the case of `CCOC(=O)N1CCCC[C@H](NC2CCN(c3ccc(F)c(F)c3)CC2)C1`, the “% Inhibition” value worked out at 4% and the Z score is -0.83.

Consider `C[C@H]1CCN(C(=O)c2cccc3c2CCCN3)[C@@H](C)C1`, for which the “% Inhibition” value came out at 12% and the Z score is -1.41.

With `Cc1noc(C(F)(F)F)c1C(=O)NCC1(C2(O)CCC2)CC1`, the “% Inhibition” value is recorded as -10% and the Z score turned out to be 1.69.

In the case of `CC(=O)c1ccccc1C(=O)NCCCc1ncc[nH]1`, the “% Inhibition” value was determined as -9% and the Z score is reported as 1.13.

On to `CC(C)C[C@H]1CCCN(CC(=O)N2CC(=O)Nc3ccccc32)C1`, for which the “% Inhibition” value is on record as -1% and the Z score is 0.19.
